Source: PubChem
USP10 block: inhibitors of human USP10 deubiquitinase | Q14694 | purified USP10, Ub-rhodamine fluorescence, 60 min | inhibition, % at 20 µM | 47,000 tested, 1.1% active | AID 1645856
USP8 block: blocks human USP8 ubiquitin-rhodamine cleavage; P40818; purified USP8, Ub-rhodamine cleavage fluorescence, 30 min; inhibition, % at 20 µM; 47,000 tested, 4.2% active
USP17 inh: blocks human USP17 ubiquitin-rhodamine cleavage; A8MUK1; purified USP17, Ub-rhodamine cleavage fluorescence, 3 h; inhibition, % at 50 µM; 47,000 tested, 6.5% active
USP30 inh: inhibitors of human USP30 deubiquitinase; inhibition, % at 25 µM; Q70CQ3; AID 1645860; 47,000 tested, 5.3% active; purified USP30, Ub-rhodamine cleavage fluorescence
USP28 inh: human USP28 deubiquitinase inhibition; Q96RU2; purified USP28, Ub-rhodamine cleavage fluorescence, 30 min; inhibition, % at 25 µM; 47,000 tested, 3% active; AID 1645857
Numbers without * were called inactive; i = inactive; . = not tested or not shown. A selection: hits, their analogues and other compounds. The true share with any hit is near 14%. No stated cut-off is given here; in the data, active means inhibition above about 30%; inactive means the rest.

SMILES	USP10 block	USP8 block	USP17 inh	USP30 inh	USP28 inh
Cc1cccc(N2CCn3c2nc2c3c(=O)n(CCN3CCOCC3)c(=O)n2C)c1C	0	3	-2	18	-1
O=C(CSc1ncnc2c1oc1ccccc12)Nc1ccccc1F	1	6	43*	.	.
Cc1sc2ccn(C)c(=O)c2c1C(=O)NC1CCCC1	13	94*	62*	3	28
COc1ccc(CC(=O)N2CCc3nc(C(N)=O)sc3CC2)cc1	0	1	3	-154	0
Cc1ccccc1-c1noc(CN2C(=O)C(C)Oc3ccccc32)n1 (configuration not stated)	5	-1	0	12	16
CCOC(=O)c1sc2nc(C(C)Nc3cccc(OC)c3)[nH]c(=O)c2c1C (configuration not stated)	4	2	-14	-74	0
CC(CC(=O)OCC(=O)Nc1ccc2[nH]c(=O)[nH]c2c1)c1ccccc1 (configuration not stated)	-2	-41	17	16	31*
Cc1ccc(NC(=O)c2ccc(Nc3nnc(C)c4ccccc34)cc2)cc1	-1	13	52*	8	75*
Cc1cccc(C(=O)N[C@@H]2C(=O)Nc3c(c(C)nn3C)[C@H]2c2cc(Cl)c3c(c2)OCCO3)c1	-2	10	-1	-9	1
C/C=C\C1=CC(=O)[C@]23C[C@H]2[C@]2(C)CO[C@@]1(O)[C@@]3(O)O2	-10	-321	52*	-137	-9
CCCN1CC(=O)N2C(c3cccc4ccccc34)c3[nH]c4ccccc4c3C[C@@H]2C1=O (some centres not stated)	-2	-13	-29	-125	-36
COc1ccccc1N1CCn2c(nc3cc(NS(C)(=O)=O)ccc32)C1	3	14	40*	8	0
O=C(Nc1ccc(Sc2ccc(F)cc2)cc1)c1cccc(C(F)(F)F)c1	10	22	17	40*	24
O=C(Cn1nc2ccc(C(=O)NCc3ccccc3)cn2c1=O)Nc1ccc(F)cc1	10	17	12	8	5
COc1cc(OC)c2cc(C(=O)N[C@@H](Cc3ccccc3)C(=O)O)n(C)c2c1	6	58*	36*	0	5
Cc1cc(C)c(NC(=O)CSc2nnc(Cc3cccc4ccccc34)n2C)c(C)c1	-5	-28	1	-1	5
Cc1cccc(Nc2cccc(C3CCCN3C(=O)C3CCOCC3)n2)n1 (configuration not stated)	-1	10	13	16	6
COc1cc(OC)cc(-c2nc(-c3cn(-c4cccc(F)c4)nn3)no2)c1	5	62*	1	65*	22
O=C(COc1ccc(OCc2ccccc2)cc1)N1CCSc2ccccc21	6	-256	7	26	10
CC(NC(=O)c1c(O)c2cnn(Cc3ccccc3)c2[nH]c1=O)c1ccccc1 (configuration not stated)	14	86*	12	-145	-1
CN1C(=O)c2cc(NC(=O)c3ccco3)ccc2N2CCN=C12	0	-45	1	2	-5
N[C@@H](Cc1c[nH]c2ccccc12)C(=O)N1CCC(C(=O)N[C@@H](Cc2c[nH]c3ccccc23)C(=O)O)CC1	-4	-15	-22	-68	-10
Cc1ccc(C(=O)N2CCCC(c3ccnc(=O)[nH]3)C2)cn1 (configuration not stated)	-4	17	-11	5	10
O=C([C@@H]1CCCN1C1=NS(=O)(=O)c2ccccc21)N1CCN(c2ccccc2)CC1	-4	0	-7	0	-14
CC(C)c1ccc(S(=O)(=O)Nc2ccc3c(c2)CCN3S(C)(=O)=O)cc1	1	1	-1	-27	-10
SMILES	USP10 block	USP8 block	USP17 inh	USP30 inh	USP28 inh
Cc1ccc(CNC(=O)Cc2nnc(-c3ccc4ncccc4c3)o2)cc1	-5	29	31*	-115	11
COc1ccccc1NC(=O)CCc1nc(CSc2nc3ccccc3o2)no1	0	-119	-8	21	33*
O=C(c1ccco1)N1CCN(C(=O)c2cc3c(s2)CN(C2CC2)C3)CC1	-1	1	5	-82	-10
Cc1cc(NC(=O)Cn2c(=O)n(CCCCC(=O)NCc3ccco3)c(=O)c3ccccc32)ccc1Br	60*	84*	64*	5	0
Cc1nc(NCc2ccccn2)c2cc(-c3ccccc3)sc2n1	-1	30*	74*	2	-11
Cc1ccc(C(=O)Cn2c(=O)n(C(C)C)c3nc(-c4ccco4)nc(C(N)=O)c32)c(C)c1	-2	40*	-10	-242	-38
CCN1C(SCc2ccccc2F)=NS(=O)(=O)c2ccccc21	-14	13	11	25	74*
